The panel holds about 79,000 compounds, 15% with a hit somewhere; the sample as a whole holds those more often. The source made the active and inactive calls. Cut-off read from the data, not from the text of the source: active = growth inhibition above about 70%; inactive = the rest.
Experiments:
[1] = NCI Yeast Anticancer Drug Screen. Data for the rad50 strain (AID 155);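 note: 0% = growth of vehicle-only cultures of the same strain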; settings: S. cerevisiae rad50 strain growth inhibition, stronger effect = higher value
In short: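 Compounds were tested on a yeast strain with an engineered DNA damage repair alteration; the reported value is growth inhibition normalised to vehicle treatment.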

[2] = NCI Yeast Anticancer Drug Screen. Data for the mec2-1 strain (AID 157); settings: S. cerevisiae mec2-1 strain, stronger effect = higher value
In short: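 Readout is yeast growth inhibition, normalised to vehicle-treated controls, in the mec2-1 strain exposed to compound.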

[3] = NCI Yeast Anticancer Drug Screen. Data for the sgs1 mgt1 strain (AID 161);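 note: 0% = growth of cultures given vehicle only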; settings: S. cerevisiae sgs1 mgt1 strain, stronger effect = higher value
In short: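 This yeast growth screen uses a strain with defined DNA-repair lesions; compound-treated growth is compared with vehicle-treated growth.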

[4] = NCI Yeast Anticancer Drug Screen. Data for the cln2 rad14 strain (AID 165);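 note: 0% = growth equal to vehicle treated cultures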; settings: S. cerevisiae cln2 rad14 strain, stronger effect = higher value
In short: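 Relative to vehicle controls, growth inhibition of compound-treated cln2 rad14 yeast was recorded.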

[5] = NCI Yeast Anticancer Drug Screen. Data for the bub3 strain (AID 167); settings: S. cerevisiae bub3 mutant strain, stronger effect = higher value
In short: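 Growth of a checkpoint-deficient yeast mutant is measured after compound exposure. Values represent inhibition relative to vehicle.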

[6] = NCI Yeast Anticancer Drug Screen. Data for the mlh1 rad18 strain (AID 175); settings: S. cerevisiae mlh1 rad18 strain growth inhibition, stronger effect = higher value
In short: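 Test agents were incubated with a yeast strain of defined genotype (DNA damage repair defect). Inhibition of growth was derived by comparison with vehicle-exposed cultures.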

[7] = at 5.0 µM (retest, dose inferred, filed as 0.5)
[8] = at 50.0 µM (retest, dose inferred, filed as 5.0)

Measured: growth inhibition

Cc1ccc(C)c(C(=O)CCN)c1
inactive: [1]; [7] -2% | [1]; [8] 5% | [1]; at 50.0 µM 3.45% | [2]; [7] 1% | [2]; [8] 1% | [2]; at 50.0 µM -10.7% | [3]; [7] 0% | [3]; [8] -2% | [3]; at 50.0 µM 0.3% | [4]; [7] 6% | [4]; [8] 2% | [5]; [7] 7% | [5]; [8] 8% | [5]; at 50.0 µM -5.3% | [6]; [7] 2% | [6]; [8] 6% | [6]; at 50.0 µM 3.55%
active: [4]; at 50.0 µM 84.8%

CCOc1ccc(C(=O)CCN2CCOCC2)cc1
active: [1]; at 50.0 µM 77.5%
inactive: [1]; [7] 8% | [1]; [8] 40% | [2]; [7] 14% | [2]; [8] 27% | [2]; at 50.0 µM 42.1% | [3]; [7] 20% | [3]; [8] 53% | [3]; at 50.0 µM 57% | [4]; [7] 15% | [4]; [8] 59% | [4]; at 50.0 µM 52.9% | [5]; [7] 14% | [5]; [8] 46% | [5]; at 50.0 µM 46% | [6]; [7] 6% | [6]; [8] 35% | [6]; at 50.0 µM 55.3%

CCN(CC)C(=O)N1CCN(c2cccc(Cl)c2)CC1
inactive: [1]; [7] 4% | [1]; [8] 58% | [2]; [7] 0% | [3]; [7] 5% | [4]; [7] 1% | [4]; [8] 50% | [5]; [7] 4% | [6]; [7] 2%
active: [1]; at 50.0 µM 74% | [2]; [8] 84% | [2]; at 50.0 µM 91.2% | [3]; [8] 85% | [3]; at 50.0 µM 90.2% | [4]; at 50.0 µM 93% | [5]; [8] 73% | [5]; at 50.0 µM 85.7% | [6]; [8] 76% | [6]; at 50.0 µM 90.6%

CN1N=C2c3ccccc3CC[C@H]2C1c1cccc(O)c1 (stereo not given in full)
active: [3]; [8] 88% | [4]; [8] 83% | [5]; [8] 78% | [6]; [8] 82%
inactive: [1]; [7] -36% | [1]; [8] 65% | [1]; at 50.0 µM 52.7% | [2]; [7] 5% | [2]; [8] 34% | [2]; at 50.0 µM 23.4% | [3]; [7] -16% | [3]; at 50.0 µM 69.2% | [4]; [7] 24% | [4]; at 50.0 µM 43.8% | [5]; [7] 21% | [5]; at 50.0 µM 67.2% | [6]; [7] -16% | [6]; at 50.0 µM 35.9%

CCOC(=O)c1[nH]n(-c2ccccc2)c(=O)c1/C=N/C(=S)N=Nc1c(O)[nH]c2ccccc12
inactive: [1]; [7] -9% | [1]; [8] -9% | [1]; at 50.0 µM -2.3% | [2]; [7] -21% | [2]; [8] -17% | [2]; at 50.0 µM -23.4% | [3]; [7] -7% | [3]; [8] -4% | [3]; at 50.0 µM -22.6% | [4]; [7] -18% | [4]; [8] -20% | [4]; at 50.0 µM 28.1% | [5]; [7] -13% | [5]; [8] 2% | [5]; at 50.0 µM -15.8% | [6]; [7] -1% | [6]; [8] -2% | [6]; at 50.0 µM -35.7%
